# From PubChem BioAssay
# Legend:
# [1] = tested on: Human papillomavirus type 1a protein E7 (residues 44-93); test: HPV1a E7 fragment binders on microarrays, primary screen, biochemical, small-molecule microarray, residues 44-93, 635 nm fluorescence (AID 1108); settings: small-molecule microarray binding, fluorescence 635 nm; higher = more signal;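 further: E7 fragment applied at 1 µg/mL in TBST for 1 h at 4 C; score combines spot fluorescence with its signal to noise ratio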
# [2] = modulators of HCV replicon luciferase signal, primary screen, HCV replication inhibitor project, Huh7 cells, luciferase reporter (AID 1109); settings: 48 h, higher = more signal;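 further: huh7 hepatoma cells harbouring a luciferase neomycin HCV replicon reporter; luciferase luminescence as measure of HCV replicon replication; test concentration not given here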
# [3] = target: Left-right determination factor 2 (Homo sapiens) (UniProt O00292); test: LEFTY2 binders on small-molecule microarrays, primary screen, biochemical, small-molecule microarray, 635 nm fluorescence scan (AID 1110); settings: LEFTY2 binding, higher = more signal
# Sequence of Left-right determination factor 2 (Homo sapiens) (O00292 whole entry, looked up): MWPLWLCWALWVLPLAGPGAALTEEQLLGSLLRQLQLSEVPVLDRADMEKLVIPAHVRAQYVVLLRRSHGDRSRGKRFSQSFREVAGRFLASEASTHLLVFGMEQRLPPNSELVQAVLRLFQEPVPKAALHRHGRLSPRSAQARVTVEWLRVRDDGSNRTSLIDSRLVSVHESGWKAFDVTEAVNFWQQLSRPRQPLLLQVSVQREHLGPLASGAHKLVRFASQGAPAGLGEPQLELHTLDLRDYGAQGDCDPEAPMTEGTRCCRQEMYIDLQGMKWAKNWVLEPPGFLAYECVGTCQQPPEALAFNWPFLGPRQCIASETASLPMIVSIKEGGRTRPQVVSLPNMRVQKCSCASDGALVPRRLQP
# [4] = target: Calmodulin-1 (Homo sapiens) (UniProt P0DP23); test: CALM1 binders on microarrays, EGTA buffer, profiling panel, biochemical, small-molecule microarray, Cy5-labelled CALM1 (AID 1111); settings: Cy5-CALM1 binding fluorescence, higher = more signal;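 further: labelled calmodulin applied in Tris saline Tween buffer holding calcium plus EGTA and DTT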
# [5] = target: Calmodulin-1 (Homo sapiens) (UniProt P0DP23); test: calcium-bound CALM1 binders on microarrays, profiling panel, artefact control for SMM control-protein annotation, biochemical, small-molecule microarray, Cy5-labelled CALM1, plus calcium (AID 1112); settings: Cy5-CALM1 binding fluorescence, higher = more signal;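 further: score merges spot fluorescence with signal to noise from triplicate slides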
# [6] = small-molecule microarray binders of probe aWnt5a, primary screen, biochemical, biotinylated probe, 635/667 nm fluorescence (AID 1113); settings: higher = more signal;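 further: score merges 667 nm fluorescence intensity with signal-to-noise per printed feature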
# [7] = small-molecule microarray binders of probe aShh, primary screen, biochemical, biotinylated probe, 635/667 nm fluorescence (AID 1114); settings: higher = more signal;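 further: probe is biotin-labelled aShh protein from a stem cell growth factor screen; measures binding of labelled protein to compounds printed on the slide; score merges feature fluorescence at 667 nm with signal-to-noise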
# [8] = small-molecule microarray binders of probe aNog, primary screen, biochemical, biotinylated probe, 635/667 nm fluorescence (AID 1115); settings: higher = more signal;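 further: probe is biotinylated aNog protein used at 0.15 µg/mL for 1 h at 4 C; z-score combines 667 nm fluorescence of each spot with its signal to noise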
# [9] = target: Torsin-1A-interacting protein 1 (Homo sapiens) (UniProt Q5JTV8); test: LAP1 binders from COS7 cell lysate, primary screen, small-molecule microarray, 635/667 nm fluorescence (AID 1116); settings: COS7-hLAP1 lysate binding, 635 nm fluorescence, higher = more signal
# Sequence of Torsin-1A-interacting protein 1 (Homo sapiens) (Q5JTV8 whole entry, looked up): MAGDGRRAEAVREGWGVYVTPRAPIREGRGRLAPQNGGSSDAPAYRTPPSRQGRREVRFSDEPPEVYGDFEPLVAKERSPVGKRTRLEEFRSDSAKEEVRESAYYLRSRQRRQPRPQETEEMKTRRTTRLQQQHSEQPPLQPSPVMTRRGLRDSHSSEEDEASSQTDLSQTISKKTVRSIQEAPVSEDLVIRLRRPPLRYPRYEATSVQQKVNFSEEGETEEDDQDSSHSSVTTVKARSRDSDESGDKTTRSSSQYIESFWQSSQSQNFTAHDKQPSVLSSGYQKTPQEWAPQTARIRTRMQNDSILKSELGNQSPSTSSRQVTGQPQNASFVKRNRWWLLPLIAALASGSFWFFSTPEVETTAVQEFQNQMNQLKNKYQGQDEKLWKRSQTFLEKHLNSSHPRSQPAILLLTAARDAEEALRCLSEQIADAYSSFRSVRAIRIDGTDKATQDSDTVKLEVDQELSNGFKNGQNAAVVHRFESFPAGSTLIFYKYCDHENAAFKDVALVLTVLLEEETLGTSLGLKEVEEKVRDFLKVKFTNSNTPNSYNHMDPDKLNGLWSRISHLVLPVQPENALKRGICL
# [10] = target: Alpha-bungarotoxin (Bungarus multicinctus) (UniProt P60615); test: alpha-bungarotoxin binders on microarray, profiling panel, artefact control for SMM control protein annotation, biochemical, small-molecule microarray, Alexa647 label, 635/667 nm fluorescence (AID 1117); settings: alpha-BTX-A647 binding fluorescence, higher = more signal
# Sequence of Alpha-bungarotoxin (Bungarus multicinctus) (P60615 whole entry, looked up): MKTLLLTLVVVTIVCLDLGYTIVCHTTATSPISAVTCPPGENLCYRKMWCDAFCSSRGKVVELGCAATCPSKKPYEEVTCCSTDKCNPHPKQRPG
Structure (SMILES),composite z-score [1],z-score [2],composite z-score [3],composite z-score [4],composite z-score [5],composite z-score [6],composite z-score [7],composite z-score [8],composite z-score [9],composite z-score [10]
C=C(COC)/C(=C/C[C@H](OC(=O)c1ccncc1)c1cccc(OCCO)c1)c1cc(C(=O)OC)ccc1OC,-1.16,-1.67,0.229,-0.0871,-0.46,-0.156,-0.0769,-0.104,0.516,1.29
C=C(COC)C(=O)CC[C@@H](OC(=O)c1cccnc1)c1ccc(CO)o1,0.369,-0.778,0.355,-0.0743,-0.116,-0.1,-0.0977,0.094,0.424,0.285
CN1C(=O)C2C=CC(C(O)c3ccccn3)N(Nc3ccccc3)C2C1=O (stereo not given),0.409,0.0435,0.129,-0.163,-0.408,-0.0647,0.318,0.266,0.353,0.476
CN1C=C(C(=O)OCCS(C)(=O)=O)C(C(=O)OCCS(C)(=O)=O)=CC(CCCO)=CC1C1CC1 (stereo not given),0.117,-0.552,-0.0097,0.0991,-0.0416,-0.126,0.0434,0.257,-0.116,0.198
CN1CCC(CCCO)=CC1c1ccc(CN2CCCC2)cc1 (stereo not given),1.25,-1.94,1.3,-0.561,-0.938,0.0215,0.441,0.215,1.49,1.34
O=C(NCc1ccccc1)[C@]1(CCS(=O)(=O)c2ccccc2)N=C(c2ccc(OCCCO)cc2)O[C@@H]1c1ccccc1,1.15,-2.05,0.554,1.53,0.206,0.0579,0.182,0.0539,0.51,0.452
O=C(CCN1CCOCC1)c1cccc(O)c1,0.591,-3.35,1.47,-0.396,-1.21,-0.0372,-0.123,-0.158,0.0422,1.4
[N-]=[N+]=NCc1ccccc1[C@@H]1OC(c2ccc(OCCCO)cc2)=N[C@]1(Cc1ccccc1)C(=O)N1CCCCC1,1.39,-2.79,0.232,1.4,0.955,0.0136,0.369,0.733,1.27,1.14
CCN(CC)c1ccc(N2CC=CC34O[C@@H]5/C=C\CCCOC(=O)C5[C@H]3C(=O)N(C(CO)C(C)C)[C@@H]4C2=O)cc1 (stereo not given in full),-0.22,-0.132,-0.393,-0.956,-1.15,-0.0758,-0.221,-0.164,-0.0861,-0.692
COCC1=C2[C@@H](CCc3ccccc3)OB(O)C[C@@H]2[C@@H]2C(=O)N(Cc3ccccc3)C(=O)[C@@H]2C1,-0.0734,-0.895,0.0192,-0.222,-0.112,-0.0242,-0.214,0.362,-0.448,1.19
O=C1C[C@@](C(=O)NC2CC2)(c2ccc([N+](=O)[O-])cc2)[C@@H](c2ccc(CO)cc2)N1CC12CC3CC(CC(C3)C1)C2,0.869,-2.39,-0.523,0.557,-0.0787,-0.0751,-0.147,0.11,0.471,0.601
COC(=O)[C@@]1(Cc2ccccc2)[C@H]2c3cc(C(=O)N4CCCC4)n(C)c3C[C@H]2CN1C(=O)c1ccccc1,0.123,-1.45,-0.302,2.57,0.961,-0.0481,-0.2,0.268,1.28,0.455
COC(=O)[C@@]1(Cc2ccc(OC)cc2)[C@H]2c3cc(C(=O)N4CCCC4)n(CCc4c[nH]c5cc(F)ccc45)c3C[C@H]2CN1C(=O)c1ccccc1,0.991,-1.89,0.259,2.73,1.07,0.168,0.265,2.06,2.94,1.42
O=C1O[C@H](c2ccccc2)[C@H](c2ccccc2)N2[C@H]1[C@@H](C(=O)Nc1nc3ccccc3s1)[C@]1(C(=O)Nc3ccccc31)[C@H]2c1ccc(O)cc1,1.35,-1.35,0.684,0.281,-0.322,-0.0903,-0.138,-0.0272,0.536,1.27
C=C(C(=O)CC[C@H](OC(C)=O)c1ccc(OCCO)cc1)C(C)C,-0.268,-4.11,1.03,-0.189,-1.39,-0.1,-0.0157,-0.0965,0.949,1.05
C=CC[C@]1(C(=O)N2CCOCC2)N=C(c2ccc(OCCCO)cc2)O[C@H]1c1ccccc1,1.18,-0.716,-0.42,0.732,1.14,-0.0512,0.218,1.53,2.09,2.05
COc1ccc(C(=O)Nc2cccc(CN3C(=O)[C@@]4(O[C@@H](CCn5cc(CCO)nn5)[C@H]([Si](C)(C)c5ccc(OC)cc5)[C@H]4C)c4ccccc43)c2)cc1,1.37,-5.15,0.714,0.468,0.308,-0.0403,0.13,0.153,0.602,1.6
CS(=O)(=O)CCOC(=O)C1=CC(CCCO)=CC(c2cccs2)N(Cc2cc3c(cc2Br)OCO3)C=C1C(=O)OCCS(C)(=O)=O (stereo not given),1.27,-1.22,0.858,1.29,0.671,0.0968,0.0639,-0.261,0.955,1.8
